According to PubChem BioAssay AID488911 (Broad Institute, 2010):
Measured potencies and affinities stand elsewhere. Calls of active or inactive are those of the source.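 Rule for the calls: active = falling signal whose fitted half-effect dose is at or below ten times the top valid dose; inconclusive = flat fit showing a moderate drop, or a poor fit; inactive = the rest.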

Assay: mammalian cell toxicity in NIH-3T3 fibroblasts, dose response, cytotoxicity control for antifungal resistance reversal project, Alamar Blue, dry powder, set 2 (AID 488911)
Conditions: NIH-3T3 viability with fluconazole, 48 h; series mostly up to 26 µM

| Structure (SMILES) | outcome |
| --- | --- |
| O=C(c1ccc(Cl)cc1)N1CCN(c2ccncc2)CC1 | inactive |
| CC1CN(c2ccnc3cc(Cl)ccc23)CCN1C(=O)c1ccc(Cl)cc1 (centres undefined) | inactive |
| COc1ccc(C(=O)N2CCN(c3ccnc4cc(Cl)ccc34)CC2)cc1 | inactive |
| COCCC(=O)N1CCN(c2ccnc3cc(Cl)ccc23)CC1 | inactive |
| O=C(c1ccc(Cl)cc1)N1CCN(c2ccnc3ccccc23)CC1 | inactive |
| Clc1ccc2c(N3CCNCC3)ccnc2c1 | inactive |
| O=C(c1cccc(Cl)c1)N1CCN(c2ccnc3cc(Cl)ccc23)CC1 | inactive |
| N#Cc1ccc(N2CCN(C(=O)c3ccc(Cl)cc3)CC2)nc1 | inactive |
| O=C(c1ccc(Cl)cn1)N1CCN(c2ccnc3cc(Cl)ccc23)CC1 | inactive |
| Cc1cc(N2CCN(C(=O)c3ccc(Cl)cc3)CC2)c2ccc(F)cc2n1 | inactive |
| COc1ccc2c(N3CCN(C(=O)c4ccc(Cl)cc4)CC3)ccnc2c1 | inactive |
| O=C(c1ccc(F)cc1)N1CCN(c2ccnc3cc(Cl)ccc23)CC1 | inactive |
| O=C(c1ccc(Cl)cc1)N1CCN(c2ccnc3cc(Cl)ccc23)CC1 | inactive |
| O=C(c1ccc(Cl)cc1)N1CCN(c2ccnc3ccc(Cl)cc23)CC1 | inactive |
| O=C(c1ccccc1Cl)N1CCN(c2ccnc3cc(Cl)ccc23)CC1 | inactive |
| O=C(c1ccc(Cl)cc1)N1CCN(c2ncnc3ccccc23)CC1 | inactive |
| CCCC(=O)N1CCN(c2ccnc3cc(Cl)ccc23)CC1 | inactive |
| COc1cccc2c(N3CCN(C(=O)c4ccc(Cl)cc4)CC3)cc(C)nc12 | inactive |
| O=C(c1ccc(Cl)cc1)C1CCN(c2ccnc3cc(Cl)ccc23)CC1 | inactive |
